Screening data: PubChem, several laboratories
Hits are enriched below; roughly 0.92% of the tested compounds scored in any of these assays.
Mtb hypoxia inh: Mtb hypoxia fluorescent reporter inhibition; M. tuberculosis hypoxia-regulated fluorescent reporter, fluorescence; fluorescence inhibition, % (concentration not given with the values); 300,000 tested, 0.1% active; AID 1159583; in the data active = fluorescence inhibition mostly above about 23%, no sharp cut-off; inactive = mostly below about 17%
UGM FP inh: inhibitors of M. tuberculosis UDP-galactopyranose mutase; P9WIQ1; purified UGM, fluorescence polarization probe displacement; inhibition, % at 10 µM; 320,000 tested, 0.06% active; AID 504406; in the data active = inhibition above about 10%, passing the limit was not always enough; inconclusive = no clear call, values can overlap the other calls
Target sequence (P9WIQ1 whole entry, looked up): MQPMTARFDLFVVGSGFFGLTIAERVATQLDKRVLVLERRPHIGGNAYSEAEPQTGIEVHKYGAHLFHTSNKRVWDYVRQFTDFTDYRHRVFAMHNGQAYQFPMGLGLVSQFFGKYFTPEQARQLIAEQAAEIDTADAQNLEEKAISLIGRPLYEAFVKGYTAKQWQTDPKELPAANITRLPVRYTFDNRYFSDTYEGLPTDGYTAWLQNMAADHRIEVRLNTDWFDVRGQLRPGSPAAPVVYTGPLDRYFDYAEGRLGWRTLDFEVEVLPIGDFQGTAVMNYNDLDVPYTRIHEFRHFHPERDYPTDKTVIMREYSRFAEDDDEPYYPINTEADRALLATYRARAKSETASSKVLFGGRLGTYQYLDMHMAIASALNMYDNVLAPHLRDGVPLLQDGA
FadD28 binding: M. tuberculosis FadD28 bisubstrate binding inhibition | FadD28 bisubstrate probe binding, fluorescence polarization | inhibition, % at 12.5 µM | 360,000 tested, 0.22% active | AID 588549; in the data active = inhibition above about 8.5%, passing the limit was not always enough; inconclusive = no clear call, values can overlap the other calls
RecA splice inh: Mtb RecA intein splicing inhibition | P9WHJ3 | cell-free RecA intein splicing, fluorescence | AID 2221 | 290,000 tested, 0.75% active | inhibition, % (no concentration beside the values); in the data active = inhibition above about 30%; inconclusive = no clear call, values can overlap the other calls;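 note: 0% = vehicle wells and 100% = reference inhibitor control wells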
Rv3671c protease: inhibits the M. tuberculosis serine protease Rv3671c; P9WHR9; inhibition, % at 5.96 µM; 320,000 tested, 0.048% active; AID 2606;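 note: extracellular domain of Rv3671c used as enzyme; 0% = enzyme with DMSO and 100% = no enzyme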
Rv3671c cf: Rv3671c protease inhibition, confirmation; shares compounds with Rv3671c protease; inhibition, % at 5.96 µM; 140 tested, 40% active; AID 2761
An asterisk follows results filed as active; u = inconclusive; x = no result given; + = active, no number. Cut-off read from the data, not from the text of the source, unless noted: active = inhibition above about 38%; inactive = the rest.

SMILES | Mtb hypoxia inh | UGM FP inh | FadD28 binding | RecA splice inh | Rv3671c protease | Rv3671c cf
CC1(C)Cc2c(C#N)c(NCCc3ccccc3)nc(-c3ccco3)c2CO1 | -2 | 0 | 0 | 3 | 81* | 15
NCCCCC1CNC(=S)N1CCCCC1CCCCC1 (stereo not given) | 7 | x | x | x | x | x
O=C1C(CSCc2ccccc2)NC(=S)N1c1ccccc1 (stereo not given) | -2 | 0 | -4 | 6 | 98* | 60*
CCN1/C(=C/C=C/c2oc3ccc(-c4ccccc4)cc3[n+]2CC)Oc2ccc(-c3ccccc3)cc21 | -194 | u | 95* | -8 | 60* | -16
O=c1c2ccccc2[se]n1-c1ccccc1 | x | x | -4 | -1 | 40* | 41*
O=C(NC(=S)NNC(=O)c1ccccc1O)c1cccnc1 | 3 | 2 | -4 | 3 | 47* | 44*
CCOC(=O)c1ccc(NC(=O)c2cn(-c3ccccc3)nc2-c2ccncc2)cc1 | -8 | -4 | -1 | 0 | 193* | -40
Cc1sc(-c2ccncc2)nc1OC(=O)c1ccccc1 | -3 | 2 | -4 | 1 | 44* | 61*
CC(=NNC(=O)c1ccco1)c1ccc(NC(=O)c2ccc(F)cc2)cc1 | 3 | x | x | x | x | x
CC(=O)[C@]1(O)Cc2c(O)c3c(c(O)c2[C@@H](O[C@H]2C[C@H](N)[C@H](O)[C@H](C)O2)C1)C(=O)c1ccccc1C3=O | x | 70* | x | -16 | 69* | 81*
O=S1(=O)CCOCC(c2ccccc2)N1Cc1ccccc1F (stereo not given) | 2 | x | x | x | x | x
O=c1oc(-c2ccccc2Br)nc2ccccc12 | 16 | -3 | -4 | 29 | 40* | 66*
COC(=O)C1=C(c2cc3ccccc3s2)CC2CCC1N2C(=O)NCCS(C)=O (stereo not given) | 16 | x | x | x | x | x
COc1cc(C=NNc2ccc(S(=O)(=O)Nc3ccccc3C(=O)O)cc2[N+](=O)[O-])ccc1O | 22 | 2 | 50* | x | 47* | 42*
COc1ccc(N=C(C)C2=C(O)c3ccccc3C2=O)cc1 | -1 | -2 | 1 | -3 | -8 | x
C#C[C@]1(O)CCC2C3CCC4=CC(=O)CC[C@]4(C)C3CC[C@@]21C (stereo not given in full) | 10 | x | x | x | x | x
COc1cc(OC)nc(NC(=O)COC(=O)c2cccc(Cl)c2)n1 | -1 | 0 | -1 | -4 | + | -15
CCC(=O)c1ccc(OC(=O)Cc2ccc(OC)cc2)cc1 | 6 | 1 | 0 | 12 | 51* | 55*
Cc1cccc2c(N=O)c(O)[nH]c12 | 11 | 1 | -3 | 0 | 48* | 31
CCc1ccc(NC(=O)/C(C#N)=C\c2ccc(OC)c(C(=O)O)c2)cc1 | 2 | 2 | -1 | 0 | -7 | x
CN(N=Cc1cccnc1)c1cnc2ccccc2n1 | 5 | x | x | x | x | x
COc1cccc(CSc2nc3ccncc3[nH]2)c1 | -3 | -5 | -7 | -4 | 183* | -1
O=C(N/N=C/c1cc([N+](=O)[O-])ccc1O)NC12CC3CC(CC(C3)C1)C2 | x | 1 | -1 | 2 | 52* | 20
Cc1cc(C)cc(-n2c(O)c(C=NC3CCS(=O)(=O)C3)c3ccccc3c2=O)c1 (stereo not given) | -6 | -2 | -3 | 1 | 58* | 48*
COc1cc(C(=O)Nc2c(C(=O)O)[nH]c3ccccc23)cc(OC)c1OC | 0 | -2 | 0 | -3 | x | x
SMILES | Mtb hypoxia inh | UGM FP inh | FadD28 binding | RecA splice inh | Rv3671c protease | Rv3671c cf
O=C(Oc1cncc(Cl)c1)c1ccco1 | -2 | -1 | -1 | -5 | 63* | 88*
O=[N+]([O-])c1cc(Cl)cc(/C=N/NC(=S)Nc2ccc(S(=O)(=O)N3CCOCC3)cc2)c1O | x | 3 | 18* | x | 58* | 14
CNC(=O)C1CC1C(NC(=O)CNC(=O)OCc1ccccc1)c1ccccc1 (stereo not given) | 15 | x | x | x | x | x
O=C(O)C1C2C=CC(C2)C1C(=O)NCc1cccnc1 (stereo not given) | 1 | 1 | -1 | -2 | 77* | -9
CC(=O)Oc1ccccc1N(C(C)=O)S(=O)(=O)c1ccc2ccccc2c1 | 6 | -1 | 0 | 3 | -2 | x
CCCCC/C=C\C/C=C\C/C=C\CCCCC(=O)O | x | 1 | -2 | x | -4 | x
Cc1cc(/C=C2\C(=O)NC(=O)N(Cc3ccccc3Cl)C2=O)c(C)n1-c1ccc(C(=O)O)cc1 | 8 | -1 | -1 | -3 | -6 | x
Cc1ccc(S(=O)(=O)N2CC(C(=O)O)=CCC2c2ccc(Cl)cc2)cc1 (stereo not given) | 9 | x | x | x | x | x
Cc1ccccc1Cn1nnc2c1C(=O)c1ccccc1C2=O | 6 | 0 | 0 | x | -12 | x
